The results in this text go back to PubChem BioAssay (NCI).

“And” between values parts separate entries of the source, which are not always exact repeats. Equal entries are not always repeated. Compounds without any hit were thinned out: in the full panel of roughly 83,000, 20% have a hit.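 How to read the values: 0–100, growth inhibition (40 = 60% inhibited); 0, no net growth; -100 to 0, cell death (-40 = 40% of starting cells died; -100 = all dead).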 The source made the active and inactive calls. The calls were made as follows: active = growth percent below 10; inactive = the rest.

Test systems include NCI-H23 lung; NCI-H226 lung; NCI-H322M lung; HOP-62 NSCLC; NCI-H460 lung; HOP-92 NSCLC; NCI-H522 lung; A549/ATCC NSCLC; 786-0 renal; COLO 205 colon; DU-145 prostate; K-562 leukemia; MALME-3M melanoma; MDA-MB-231 breast; RXF 393 renal; SF-268 CNS; SF-295 CNS; SF-539 CNS; UACC-257 melanoma; M14 melanoma.
What all share (experiment): NCI-60 one-dose screen, 48 h (100 = growth as untreated, 0 = no growth, -100 = all killed)
Common to all, as to settings: 10 µM unless noted

For `O=C(c1ccc(Cl)cc1)C1C(c2ccccc2)C1[N+](=O)[O-]` (stereo not given), the growth with NCI-H23 lung is 84.6% (inactive); in the assay on NCI-H226 lung, 97.2% (inactive); in the assay on NCI-H322M lung, 89.8% (inactive); with HOP-62 NSCLC, 98% (inactive); in the assay with NCI-H460 lung it was 104% (inactive); in the assay on HOP-92 NSCLC, 80.9% (inactive). The growth in the assay on NCI-H522 lung was 101% (inactive); with A549/ATCC NSCLC, 98.6% (inactive); with 786-0 renal, 98.8% (inactive); in the assay on COLO 205 colon, 111% (inactive); in the assay on DU-145 prostate it was 105% (inactive); with K-562 leukemia it was 92.7% (inactive). The growth in the assay with MALME-3M melanoma was 104% (inactive); with MDA-MB-231 breast it was 91.2% (inactive); in the assay with RXF 393 renal, 106% (inactive); in the assay with SF-268 CNS, 98.1% (inactive); in the assay on SF-295 CNS, 103% (inactive); in the assay with SF-539 CNS, 103% (inactive). The values for the growth with UACC-257 melanoma and with M14 melanoma were 105% (inactive) and 102% (inactive), respectively.
In the case of `O=C(NC(CSSCC(NC(=O)OCc1ccccc1)C(=O)O)C(=O)O)OCc1ccccc1` (stereo not given), the growth with NCI-H23 lung is 93.2% (inactive) and 97.3% (inactive); in the assay on NCI-H226 lung it was 86.1% (inactive); with NCI-H322M lung, 92.9% (inactive) and 102% (inactive); in the assay on HOP-62 NSCLC, 95% (inactive) and 81.8% (inactive); in the assay with NCI-H460 lung it was 95% (inactive) and 107% (inactive); in the assay on HOP-92 NSCLC, 63.8% (inactive) and 78.5% (inactive). The growth was 70.3% (inactive) in the assay on NCI-H522 lung; 80.5% (inactive) in the assay with A549/ATCC NSCLC; 91.2% (inactive) and 91.1% (inactive) with 786-0 renal; 96.4% (inactive) and 91.5% (inactive) in the assay on COLO 205 colon; 101% (inactive) and 118% (inactive) in the assay on DU-145 prostate; 84.7% (inactive) and 78.1% (inactive) with K-562 leukemia. Moreover, the growth was 86.6% (inactive) and 104% (inactive) in the assay with MALME-3M melanoma; 90.5% (inactive) and 108% (inactive) in the assay on MDA-MB-231 breast; 81% (inactive) and 113% (inactive) with RXF 393 renal; 92.4% (inactive) and 107% (inactive) with SF-268 CNS; 89.6% (inactive) and 103% (inactive) with SF-295 CNS; 93.7% (inactive) and 91.8% (inactive) in the assay with SF-539 CNS. The growth was 91.9% (inactive) with UACC-257 melanoma; 93.5% (inactive) and 88.9% (inactive) with M14 melanoma.
`O=[N+]([O-])c1ccc(NC2CCCCC2)nc1`: the growth with NCI-H23 lung is 93.2% (inactive) and 96.9% (inactive); in the assay on NCI-H226 lung, 113% (inactive) and 92.4% (inactive); in the assay on NCI-H322M lung, 117% (inactive) and 105% (inactive); in the assay with HOP-62 NSCLC, 94.8% (inactive) and 101% (inactive); with NCI-H460 lung, 108% (inactive) and 105% (inactive); in the assay with HOP-92 NSCLC it was 114% (inactive) and 81.8% (inactive). In addition, the growth was 95.1% (inactive) and 92.1% (inactive) with NCI-H522 lung; 101% (inactive) and 98.5% (inactive) in the assay on A549/ATCC NSCLC; 103% (inactive) in the assay on 786-0 renal; 108% (inactive) and 102% (inactive) in the assay on COLO 205 colon; 96.7% (inactive) and 119% (inactive) in the assay on DU-145 prostate; 108% (inactive) and 104% (inactive) in the assay with K-562 leukemia. Further, the growth with MALME-3M melanoma is 118% (inactive); in the assay on MDA-MB-231 breast it was 95.4% (inactive) and 114% (inactive); with RXF 393 renal, 126% (inactive) and 103% (inactive); in the assay on SF-268 CNS, 110% (inactive) and 112% (inactive); in the assay on SF-295 CNS, 103% (inactive) and 102% (inactive); with SF-539 CNS, 99.6% (inactive) and 110% (inactive). In addition, the growth was 107% (inactive) and 106% (inactive) in the assay with UACC-257 melanoma; 105% (inactive) and 109% (inactive) in the assay on M14 melanoma.
In the case of `OCc1cccc(F)c1`, the growth is 79.6% (inactive) with NCI-H23 lung; 104% (inactive) in the assay with NCI-H226 lung; 90.2% (inactive) with NCI-H322M lung; 100% (inactive) in the assay with HOP-62 NSCLC; 41.8% (inactive) with NCI-H460 lung; 118% (inactive) in the assay on HOP-92 NSCLC. Also, the growth in the assay on NCI-H522 lung was 67.8% (inactive); in the assay on A549/ATCC NSCLC it was 99.3% (inactive); in the assay with 786-0 renal, 103% (inactive); with COLO 205 colon it was 90.1% (inactive); in the assay with DU-145 prostate, 3.58% (active); in the assay with K-562 leukemia, 99.4% (inactive). Besides, the growth in the assay with MALME-3M melanoma is 106% (inactive); with MDA-MB-231 breast it was 89.6% (inactive); with RXF 393 renal it was 67.8% (inactive); in the assay with SF-268 CNS, 97.4% (inactive); in the assay on SF-295 CNS, 72.3% (inactive); in the assay with SF-539 CNS it was 111% (inactive). In addition, the growth was 101% (inactive) in the assay with UACC-257 melanoma and 94.9% (inactive) in the assay with M14 melanoma.
For the compound `CCN(C)c1ccccc1`, the growth is 102% (inactive) with NCI-H23 lung; 95.7% (inactive) in the assay with NCI-H226 lung; 111% (inactive) in the assay on NCI-H322M lung; 108% (inactive) in the assay with HOP-62 NSCLC; 108% (inactive) in the assay on NCI-H460 lung; 101% (inactive) with HOP-92 NSCLC. Besides, the growth was 99.5% (inactive) in the assay with NCI-H522 lung; 105% (inactive) in the assay with A549/ATCC NSCLC; 97% (inactive) in the assay on 786-0 renal; 95.7% (inactive) in the assay on COLO 205 colon; 108% (inactive) with DU-145 prostate; 110% (inactive) with K-562 leukemia. The growth is 96% (inactive) in the assay with MALME-3M melanoma; 98.8% (inactive) with MDA-MB-231 breast; 106% (inactive) with RXF 393 renal; 99.1% (inactive) in the assay on SF-268 CNS; 91% (inactive) in the assay with SF-295 CNS; 97.7% (inactive) in the assay on SF-539 CNS. For the same compound, the growth in the assay on UACC-257 melanoma was 103% (inactive); with M14 melanoma, 100% (inactive).
In the case of `CC(=O)Nc1ccc(OC(C)=O)cc1`, the growth with NCI-H23 lung was 12% (inactive) and 103% (inactive); with NCI-H226 lung, 5.48% (active) and 98.2% (inactive); with NCI-H322M lung it was 29.5% (inactive) and 112% (inactive); with HOP-62 NSCLC it was 8.93% (active) and 111% (inactive); in the assay on NCI-H460 lung it was 2.3% (active) and 98.6% (inactive); in the assay on HOP-92 NSCLC it was 102% (inactive). The growth was -31.9% (active) and 105% (inactive) with NCI-H522 lung; 6.06% (active) and 102% (inactive) with A549/ATCC NSCLC; 11.4% (inactive) and 99.9% (inactive) with 786-0 renal; -81.3% (active) and 108% (inactive) in the assay on COLO 205 colon; -16.4% (active) and 109% (inactive) with DU-145 prostate; 8.26% (active) and 106% (inactive) in the assay with K-562 leukemia. The growth with MALME-3M melanoma is 44.4% (inactive) and 111% (inactive); in the assay with MDA-MB-231 breast, -20.3% (active) and 111% (inactive); with RXF 393 renal it was -5.2% (active) and 95.3% (inactive); with SF-268 CNS, 23.1% (inactive) and 103% (inactive); with SF-295 CNS it was 9.59% (active) and 105% (inactive); in the assay on SF-539 CNS it was 2.32% (active) and 95.1% (inactive). Moreover, the growth in the assay on UACC-257 melanoma is 55.4% (inactive) and 102% (inactive); in the assay with M14 melanoma it was 0.268% (active) and 103% (inactive).
Consider `COC(=O)c1nc(N)nc(C(=O)OC)c1C(=O)c1ccc(F)cc1`, for which the growth with NCI-H23 lung was 105% (inactive); in the assay with NCI-H226 lung, 110% (inactive); in the assay on NCI-H322M lung, 108% (inactive); in the assay on HOP-62 NSCLC, 113% (inactive); with NCI-H460 lung, 117% (inactive); in the assay with HOP-92 NSCLC, 101% (inactive). The growth with NCI-H522 lung was 103% (inactive); in the assay on A549/ATCC NSCLC, 114% (inactive); with 786-0 renal, 108% (inactive); in the assay on COLO 205 colon it was 117% (inactive); with DU-145 prostate, 111% (inactive); in the assay with K-562 leukemia, 109% (inactive). Further, the growth is 104% (inactive) in the assay on MALME-3M melanoma; 103% (inactive) in the assay with MDA-MB-231 breast; 104% (inactive) in the assay on RXF 393 renal; 103% (inactive) in the assay with SF-268 CNS; 101% (inactive) with SF-295 CNS; 103% (inactive) in the assay on SF-539 CNS. Moreover, the growth in the assay with UACC-257 melanoma is 110% (inactive); with M14 melanoma, 108% (inactive).
